From PubChem BioAssay (NCI)
Compounds without any hit were thinned out: in the full panel of roughly 79,000, 15% have a hit. Active and inactive are the calls of the source. No stated cut-off is given here; in the data, active means growth inhibition above about 70%; inactive means the rest.

Tests used:
[1] = NCI Yeast Anticancer Drug Screen. Data for the rad50 strain (AID 155);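 further: 0% = growth of vehicle-only cultures of the same strain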; details: S. cerevisiae rad50 strain growth inhibition, hits give high values
Method in brief: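 Yeast carrying a defined DNA repair defect were exposed to test compounds, and growth was compared with vehicle-treated controls to give percent inhibition.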

[2] = NCI Yeast Anticancer Drug Screen. Data for the mec2-1 strain (AID 157); details: S. cerevisiae mec2-1 strain, hits give high values
Method in brief: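 Growth inhibition is read against vehicle-treated controls after compound exposure of the mec2-1 yeast strain, which is defective in DNA damage repair or cell cycle control.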

[3] = NCI Yeast Anticancer Drug Screen. Data for the sgs1 mgt1 strain (AID 161);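 further: 0% = growth of cultures given vehicle only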; details: S. cerevisiae sgs1 mgt1 strain, hits give high values
Method in brief: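 This yeast growth screen uses a strain with defined DNA-repair lesions; compound-treated growth is compared with vehicle-treated growth.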

[4] = NCI Yeast Anticancer Drug Screen. Data for the cln2 rad14 strain (AID 165);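 further: 0% = growth equal to vehicle treated cultures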; details: S. cerevisiae cln2 rad14 strain, hits give high values
Method in brief: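 Growth inhibition, relative to vehicle-treated controls, is the read-out. The test organism is a yeast strain with defined genetic alterations, cln2 rad14.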

[5] = NCI Yeast Anticancer Drug Screen. Data for the bub3 strain (AID 167); details: S. cerevisiae bub3 mutant strain, hits give high values
Method in brief: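 Compounds were applied to a genetically altered yeast strain carrying a cell-cycle control defect. Growth inhibition was scored against vehicle-treated controls.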

[6] = NCI Yeast Anticancer Drug Screen. Data for the mlh1 rad18 strain (AID 175); details: S. cerevisiae mlh1 rad18 strain growth inhibition, hits give high values
Method in brief: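 Cells of a genetically altered yeast strain, deficient in DNA damage repair, were treated with compound. Their growth was then compared with that of vehicle-treated cultures to give inhibition.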

[7] = at 5.0 µM (retest, dose inferred, filed as 0.5)
[8] = at 50.0 µM (retest, dose inferred, filed as 5.0)

Measured: growth inhibition

CC(C)SC(=S)S(=O)(=O)c1ccc(Cl)cc1
active: [1]; at 50.0 µM 99.4% | [2]; at 50.0 µM 99.8% | [3]; [8] 74% | [3]; at 50.0 µM 99.7% | [4]; at 50.0 µM 78.2% | [5]; [8] 83% | [5]; at 50.0 µM 99.7% | [6]; [8] 76% | [6]; at 50.0 µM 99.7%
inactive: [1]; [7] 5% | [1]; [8] 69% | [2]; [7] 0% | [2]; [8] 64% | [3]; [7] 18% | [4]; [7] -6% | [4]; [8] 63% | [5]; [7] 11% | [6]; [7] 8%

Cc1cc(NC(=S)SC(C)C)ccc1Br
inactive: [1]; [7] 5% | [2]; [7] 0% | [3]; [7] 2% | [4]; [7] -19% | [5]; [7] 7% | [6]; [7] -3%
active: [1]; [8] 99% | [1]; at 50.0 µM 99.5% | [2]; [8] 100% | [2]; at 50.0 µM 99.7% | [3]; [8] 99% | [3]; at 50.0 µM 71.8% | [4]; [8] 99% | [4]; at 50.0 µM 98.9% | [5]; [8] 99% | [5]; at 50.0 µM 99.5% | [6]; [8] 99% | [6]; at 50.0 µM 99.3%

BrC1(c2ccccc2)C[n+]2c(-c3ccccc3)cc(-c3ccccc3)cc2-c2ccccc21 (stereo not given)
active: [1]; [7] 95% | [1]; [8] 99% | [1]; at 50.0 µM 89.8% | [2]; [7] 96% | [2]; [8] 99% | [2]; at 50.0 µM 91.5% | [3]; [7] 97% | [3]; [8] 98% | [3]; at 50.0 µM 91.2% | [4]; [7] 95% | [4]; [8] 99% | [4]; at 50.0 µM 91.2% | [5]; [8] 98% | [5]; at 50.0 µM 89.4% | [6]; [7] 97% | [6]; [8] 99% | [6]; at 50.0 µM 91%
inactive: [5]; [7] 37%

CC(C)(c1ccc(OC#N)cc1)c1ccc(OC#N)cc1
inactive: [1]; [7] 21% | [1]; at 50.0 µM 66% | [2]; [7] -23% | [2]; at 50.0 µM 53.4% | [3]; [7] 4% | [3]; [8] 40% | [4]; [7] 23% | [4]; at 50.0 µM 61.4% | [5]; [7] 1% | [5]; at 50.0 µM 25% | [6]; [7] -14% | [6]; [8] 59% | [6]; at 50.0 µM 47%
active: [1]; [8] 78% | [2]; [8] 87% | [3]; at 50.0 µM 79.5% | [4]; [8] 88% | [5]; [8] 95%

COc1cc(C=Nc2ccc(Cl)cc2)ccc1OC(=O)c1ccccc1
inactive: [1]; [7] 6% | [1]; [8] -8% | [1]; at 50.0 µM 18% | [2]; [7] -6% | [2]; [8] -5% | [2]; at 50.0 µM -37% | [3]; [7] -2% | [3]; [8] -1% | [3]; at 50.0 µM -3.8% | [4]; [7] 26% | [4]; [8] 21% | [4]; at 50.0 µM 7.55% | [5]; [7] 27% | [5]; [8] 30% | [5]; at 50.0 µM -6.5% | [6]; [7] 3% | [6]; [8] -18% | [6]; at 50.0 µM 11.1%

CC/C(=N\NC(=S)SC)c1ccccn1
active: [1]; [8] 96% | [2]; [8] 96% | [3]; [8] 96% | [3]; at 50.0 µM 88.9% | [4]; [8] 97% | [4]; at 50.0 µM 88.7% | [5]; [8] 96% | [5]; at 50.0 µM 86.2% | [6]; [8] 96% | [6]; at 50.0 µM 87%
inactive: [1]; [7] 24% | [1]; at 50.0 µM -13.7% | [2]; [7] 16% | [2]; at 50.0 µM -5.4% | [3]; [7] 24% | [4]; [7] 24% | [5]; [7] 18% | [6]; [7] 25%

CC(NNC(=S)N1CCCCCC1)c1cc2ccccc2cn1 (stereo not given)
inactive: [1]; [7] 52% | [2]; [7] 65% | [4]; at 50.0 µM 68.5% | [6]; [7] 47%
active: [1]; [8] 95% | [1]; at 50.0 µM 86.2% | [2]; [8] 97% | [2]; at 50.0 µM 78.7% | [3]; [7] 93% | [3]; [8] 96% | [3]; at 50.0 µM 86.6% | [4]; [7] 90% | [4]; [8] 91% | [5]; [7] 87% | [5]; [8] 96% | [5]; at 50.0 µM 83.5% | [6]; [8] 95% | [6]; at 50.0 µM 90.5%

COC(=O)[C@]1(C)CCCC2(C)C3=C(CCC21)CC1(CC3)SCCS1 (stereo not given in full)
inactive: [1]; [7] 12% | [2]; [7] 41% | [3]; [7] 29% | [4]; [7] 46% | [5]; [7] 56% | [6]; [7] 18%
active: [1]; [8] 92% | [1]; at 50.0 µM 85.4% | [2]; [8] 94% | [2]; at 50.0 µM 91.3% | [3]; [8] 93% | [3]; at 50.0 µM 87.6% | [4]; [8] 96% | [4]; at 50.0 µM 86.4% | [5]; [8] 95% | [5]; at 50.0 µM 86.5% | [6]; [8] 95% | [6]; at 50.0 µM 85.7%

c1ccc(N=Nc2n[nH]c3ccccc23)cc1
active: [1]; [8] 94% | [1]; at 50.0 µM 98.6% | [2]; [8] 74% | [2]; at 50.0 µM 98.8% | [3]; [8] 85% | [3]; at 50.0 µM 92.6% | [4]; at 50.0 µM 98% | [5]; [8] 91% | [5]; at 50.0 µM 97.1% | [6]; [8] 94% | [6]; at 50.0 µM 97%
inactive: [1]; [7] -144% | [2]; [7] -51% | [3]; [7] -66% | [4]; [7] -59% | [4]; [8] 29% | [5]; [7] -65% | [6]; [7] -119%

CCCCCCCCC1N(C)CCCN1C
active: [1]; [8] 97% | [1]; at 50.0 µM 99.5% | [2]; [8] 98% | [2]; at 50.0 µM 99.6% | [3]; [8] 98% | [4]; [8] 98% | [4]; at 50.0 µM 98.3% | [5]; [8] 98% | [5]; at 50.0 µM 99% | [6]; [8] 98% | [6]; at 50.0 µM 99.5%
inactive: [1]; [7] -76% | [2]; [7] -51% | [3]; [7] -37% | [3]; at 50.0 µM 49% | [4]; [7] -56% | [5]; [7] -52% | [6]; [7] -102%
